Results filed as inconclusive are left out. Where a call stands in place of a potency, no number is given. Calls of active or inactive are those of the source. The call rests on the fitted dose curve; in most records, active means well fitted activation curve with a large enough effect; inconclusive means small, poorly fitted or top-dose-only effect; inactive means flat fitted curve, though single readings scatter.

Potency data for 40 compounds are collected here from PubChem BioAssay AID720517 (National Center for Advancing Translational Sciences (NCATS), 2013).

A short description of this test: qHTS for Inhibitors of Cell Surface uPA Generation: FP59 Counterscreen for Cherry-picked Compounds. Particulars: FP59 anthrax toxin cytotoxicity counterscreen, cells; series mostly up to 115 µM. In general terms: In qHTS, concentration-response curves come from the screen itself.
On to `O=C(c1cccc(F)c1)N1CCN(Cc2cccc(Br)c2)CC1`, for which the Potency entry was “inactive”.
`CCCCNc1nnc(SCC(=O)c2c(N)n(CCC)c(=O)[nH]c2=O)s1`: the Potency result is “inactive”.
`CCOc1ccc(C2(C)CC(=O)N(C)C2=O)cc1` (stereo not given): the Potency result is “inactive”.
Turning to `Fc1ccc(N2CCN(c3nc(CN4CCOCC4)nc4scc(-c5ccccc5)c34)CC2)cc1`, the Potency result is “inactive”.
As for `COc1ccc([C@H]2[C@H](C(=O)OC(C)(C)C)N3N=Cc4ccccc4C3C23C(=O)c2ccccc2C3=O)cc1OC` (stereo not given in full), the Potency result was “inactive”.
The same measure for `COCCN(CCOC)c1nc(-c2ccc(C)cc2)nc2ccccc12`: “inactive”; for `CCOc1ccc(CCNC(=O)Cc2ccc(NC3=NC4CS(=O)(=O)CC4S3)cc2)cc1OCC` (stereo not given): “inactive”.
The same measure for `O=C1NC(CCc2ccccc2)C(=O)N1Cc1ccccc1Cl` (stereo not given): “inactive”; for `O=C(NNC(=O)c1ncc(Cl)c(Cl)c1Cl)c1ccc(F)cc1`: “inactive”.
As for `CCOc1ccc(NS(=O)(=O)c2ccc(C(=O)N3CCC3)cc2)cc1`, the entry is “inactive”; as for `CCOC(=O)C1=CC[C@@H](c2cc3ccc(OC)cc3n2C)N(S(=O)(=O)c2ccc(C)cc2)[C@H]1C(=O)OCC`, “inactive”; as for `CCn1nc(NS(=O)(=O)c2ccccc2)c2cc3cc(C)ccc3nc21`, “inactive”.
For the compound `O=c1[nH]c2c(s1)C(c1ccc(O)cc1)C1C3CCC(C3)C1S2` (stereo not given), the Potency entry is “inactive”.
The same measure for `CC(=O)c1ccc(N2CCN(C(=S)NCc3ccco3)CC2)cc1`: “inactive”; for `C=CCOC(=O)C1=C[C@@H](c2coc3ccccc3c2=O)C[C@@H](OCc2ccc(CO)cc2)O1`: “inactive”; for `COC(/C=C/Nc1ccc(Cl)cc1)=C(C#N)C#N`: “inactive”.
As for `O=c1[nH]c(SCc2cccc(Cl)c2)nc2ccccc12`, the entry is “inactive”; as for `C[C@H]([C@H](O)c1ccccc1)N(C)C(=O)CN`, “inactive”.
In the case of `Cc1c(C(=O)N(Cc2ccccc2Cl)C2CCS(=O)(=O)C2)oc2ccccc12` (stereo not given), the Potency result was “inactive”.
As for `C/C=C(/C(=C/C)c1ccc(O)cc1)c1ccc(O)cc1`, the entry is “inactive”; as for `COc1cccc(NC(=S)NCc2ccc3c(c2)cc(C)n3C)c1`, “inactive”.
As for `O=C(NNC(=O)C1CC(c2cccs2)=NO1)Nc1ccccc1` (stereo not given), the entry is “inactive”; as for `O=C(NCCc1ccccc1)C1CCC(=O)N(Cc2cccc(C(F)(F)F)c2)C1` (stereo not given), “inactive”.
Regarding `CCOc1ccccc1CN1CCCC(CNS(=O)(=O)c2ccc(OC)cc2)C1` (stereo not given), the Potency result was “inactive”.
As for `NC(=O)c1cc2c3ccccc3ccn2c1-c1ccccc1`, the entry is “inactive”; as for `COc1ccc(OC)c(N2C(=O)CC(Cc3cc(C)cc(C)c3)C2=O)c1` (stereo not given), “inactive”.
`O=C(Nc1ccc(S(=O)(=O)N2CCOCC2)cc1)c1cc(-c2ccccc2O)n[nH]1`: the Potency result is “inactive”.
As for `O=C(Cc1ccc(Cl)cc1)c1c[nH]c(C(=O)NCCCn2ccnc2)c1`, the Potency entry is “inactive”.
The same measure for `CCN(CC)c1ccc(C=NCCc2ccc(S(N)(=O)=O)cc2)cc1`: “inactive”; for `COc1cc(CCC(=O)OCC(=O)NCc2ccccc2)cc(OC)c1OC`: “inactive”.
The same measure for `O=C(c1cc2cc([N+](=O)[O-])ccc2s1)N1CCOCC1`: “inactive”.
For the compound `O=C(NCc1ccco1)/C(=C\c1cccs1)NC(=O)c1ccccc1`, the Potency result is “inactive”.
Regarding `COC(=O)[C@]1(Cc2ccccc2)N[C@H](CN(C)C(=O)Nc2ccccc2)[C@@H]2C(=O)N(Cc3ccccc3)C(=O)[C@@H]21`, the Potency result was “inactive”.
Consider `CCS(=O)c1scc(-c2ccc(Cl)cc2)c1C#N` (stereo not given), for which the Potency result is “inactive”.
Regarding `COc1ccc(N2CCN(C(=O)COc3ccc4c(C)c(C)c(=O)oc4c3C)CC2)cc1`, the Potency entry was “inactive”.
The same measure for `Cc1ccccc1S(=O)Cc1ccc(C(=O)N2CCN(C(=O)c3ccco3)CC2)o1` (stereo not given): “inactive”; for `C=CCn1c(C)cc(C(=O)COC(=O)/C=C/c2cccc(OC)c2)c1C`: “inactive”.
The same measure for `Cc1ccc(NC(=O)CS(=O)Cc2nc(-c3ccc(C)cc3)oc2C)cc1` (stereo not given): “inactive”; for `C[C@H]1CN([C@@H](C)CO)C(=O)c2cccc(NC(=O)c3cnccn3)c2O[C@@H]1CN(C)S(=O)(=O)c1ccc(F)cc1`: “inactive”; for `CC1(C)Oc2ccc3ccc(=O)oc3c2[C@@H](O)[C@H]1O`: “inactive”.
